# Hits are enriched below; roughly 4.1% of the tested compounds scored in any of these assays.
# DAX1 inh-1 – DAX1 (NR0B1) inhibition, primary screen; HEK293T StAR-luciferase reporter, SF-1/DAX-1 repression relief; inhibition, % at 6.8 µM; 370,000 tested, 1.1% active;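 active means inhibition above the mean over all tested compounds plus 3 SD, cut at about 3.6% in these data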;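 further: higher inhibition means more luminescence from relief of DAX-1 repression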
# DAX1 inh-2 – inhibits human nuclear receptor DAX1 | P51843 | HEK293 Gal4-DAX1 luciferase reporter, luminescence | inhibition, % at 6.75 µM | 340,000 tested, 0.99% active | AID 504766;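 active means inhibition above the mean over all tested compounds plus 3 SD, cut at about 4.2% in these data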;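 further: inhibition shows as a rise in luminescence from relieved DAX1 repression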
# Target sequence (P51843 207-470 limits assumed): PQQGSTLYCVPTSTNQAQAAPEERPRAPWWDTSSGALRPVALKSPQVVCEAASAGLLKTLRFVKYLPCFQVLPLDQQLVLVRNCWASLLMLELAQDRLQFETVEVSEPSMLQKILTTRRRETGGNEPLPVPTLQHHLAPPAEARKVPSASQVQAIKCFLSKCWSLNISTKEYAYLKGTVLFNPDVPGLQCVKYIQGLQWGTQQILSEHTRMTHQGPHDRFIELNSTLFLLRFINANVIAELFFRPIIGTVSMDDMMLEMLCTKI
# hgDAF-12 ag – hgDAF-12 agonism, primary luciferase screen | 370,000 tested, 1.8% active | HEK293 GAL4-hgDAF12 UAS-luciferase reporter, agonist luminescence; normalized to butyrate control | activation, % at 6.8 µM | AID 687014;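 active means activation above a cutoff set at the mean of all screened compounds plus 3 SD, cut at about 10% in these data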
# hcDAF12 agonist – H. contortus DAF-12 activation, primary screen | HEK293 hcDAF-12 lit1-tk-luc reporter, luminescence; 0% DMSO, 100% Δ7-dafachronic acid | activation, % at 6.8 µM | 370,000 tested, 1.4% active | AID 652067;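 active means activation above the mean of all tested compounds plus 3 SD, cut at about 5.5% in these data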
# ssDAF-12 act – activates DAF-12 receptor from parasite S. stercoralis | HEK293 ssDAF-12/GRIP1 lit1-tk-luc reporter, luminescence; % of 3 µM dafachronic acid response | activation, % at 6.8 µM | 370,000 tested, 1% active | AID 652126;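 active means activation above the mean over all tested compounds plus 3 SD, cut at about 0.9% in these data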
# Numbers stand for hits; – = inactive; · = not tested or not shown.
SMILES,DAX1 inh-1,DAX1 inh-2,hgDAF-12 ag,hcDAF12 agonist,ssDAF-12 act
CCCC[C@H]1C2CC(OC(=O)NCCCc3ccccc3)C(C2)[C@H]2CCCCN21 (stereo partly drawn),–,·,–,–,–
Oc1ccc(O)c(Cc2nc3ccccc3s2)c1,–,–,–,–,–
O=C(Nc1ccc2c(c1)OCCO2)c1c(F)cccc1F,·,–,·,·,·
COc1ccc2c(C)cc3nncn3c2c1,–,4.2,–,–,–
CC(=O)Nc1ccc(Nc2nc(-c3sc(NC(C)=O)nc3C)cs2)cc1,–,–,–,–,–
CC(=O)c1ccc(N2CCN(S(=O)(=O)c3ccc4c(c3)CCC(=O)N4)CC2)cc1,–,·,–,–,–
Cc1nc2oc3ccccc3c(=O)c2cc1C(=O)O,–,–,–,–,–
COc1cccc(/C=C2\SC(=S)N(CC3CCCO3)C2=O)c1 (stereo not drawn),–,–,13,–,–
COc1ccc(Cn2c(NC(=O)c3ccccc3)nc(Cc3ccccc3)c2-c2ccccc2)c(OC)c1,–,·,–,–,–
C[C@H](CO)N1C[C@H](C)[C@H](CN(C)C(=O)Cc2ccncc2)Oc2ncc(Br)cc2C1=O,3.8,–,–,–,–
CCc1cc(C(=O)NCC2CCCO2)sc1C (stereo not drawn),–,–,–,–,–
CN(C)c1ccc(NC(=O)CCCc2ccccc2)cc1,–,–,12,–,–
COc1ccc2oc(C(=O)NC(C)(C)C)c(C)c2c1,–,–,12.6,–,–
Cc1c(/C=C(\CC(=O)O)c2nc3ccccc3s2)cc(C#N)n1C,–,–,–,5.6,–
O=C(COC(=O)CN1C(=O)NC2(CCCC2)C1=O)Nc1ccccc1C(F)(F)F,–,12,–,–,–
CC(C(=O)Nc1cccnc1)C1Sc2ccccc2NC1=O (stereo not drawn),–,–,–,6.0,–
CN(C)c1ccc(C(=O)OCC(=O)N2CCCC2)cc1,–,–,–,–,0.9
Cc1ccc(-c2nc3ccsc3c(=O)o2)cc1,–,–,–,5.9,–
Nc1nc(SCC(=O)N2CCCC2)[nH]c(=O)c1NC(=O)c1ccco1,–,–,–,–,2.3
O=C(NC1CCS(=O)(=O)C1)/C(=C\c1ccccc1)NC(=O)c1ccccc1 (stereo not drawn),–,–,–,–,–
Cc1cccc(OCC(=O)NCC(=O)N=Nc2c(O)[nH]c3ccc([N+](=O)[O-])cc23)c1,–,6.1,–,–,–
CCOc1ccc(S(=O)(=O)Nc2cc(SCC(=O)O)c(O)c3ccccc23)cc1,–,–,–,–,1.5
O=C(CCCn1c(=O)oc2ccccc21)N1CCc2ccccc2C1,–,–,–,7.9,–
CNS(=O)(=O)c1ccc(CNC[C@H]2O[C@@H](n3ccc(N)nc3=O)[C@H](O)[C@@H]2O)cc1,–,4.6,–,–,–
COc1cc(/C=N/NC(=O)COc2ccc(C)cc2)ccc1OC(=O)c1cccs1,–,–,–,–,0.9
SMILES,DAX1 inh-1,DAX1 inh-2,hgDAF-12 ag,hcDAF12 agonist,ssDAF-12 act
O=S1(=O)CCC(NCC2CCCO2)C1 (stereo not drawn),–,7.4,–,–,–
Cc1ccccc1NC(=O)c1nnn(-c2ccc3c(c2)OCCO3)c1N,–,–,–,–,–
O=C(OCC#CCSc1nnc(-c2cccc3ccccc23)o1)c1ccsc1,·,·,11,–,–
Cc1ccc(-c2ccc(C(=O)NCc3ccccc3)o2)c2ccccc12,–,–,–,–,–
O=C(OCc1cn(Cc2ccccc2F)nn1)N1CCCC1,–,·,–,–,–
CSc1ccccc1OCc1cc(C(=O)NC2CCOC2)no1 (stereo not drawn),–,–,–,–,–
Cc1ccc(NC(=O)CSc2nnc(-c3cccnc3)n2Cc2ccco2)cc1C,–,·,–,–,–
O=C(O)CCc1ccc(-c2cccs2)n1NC(=O)c1cccs1,–,4.5,–,–,–
Oc1ccc(N=Nc2ccccc2)cc1,–,–,–,–,–
O=C(O)CN1C(=O)C=CC1=O,–,4.7,–,–,–
CCOc1cc(/C=N/Nc2ccccc2Cl)ccc1OCC(=O)O,–,–,–,6.3,–
Cc1ccc(S(C)(=O)=NC(=O)NC(=O)c2c(Cl)cccc2Cl)cc1 (stereo not drawn),–,4.9,–,–,–
CCOC(=O)N1CCN(C(=O)C[C@@H]2C(=O)N3CCCC4=C3[C@@]2(C(=O)OCC)CCC4)CC1,–,·,–,–,–
Cc1sc2nc(COC(=O)CNC(=O)c3cc(F)ccc3F)[nH]c(=O)c2c1C,–,·,–,–,–
NNc1nc2c(-c3cccc(C(F)(F)F)c3)nnn2c2ccccc12,–,–,–,6.5,–
COc1ccccc1Cc1c(-c2ccc(C)cc2)nc2c3ccccc3ccn12,–,·,–,–,–
Cc1ccc(-n2c(SCC(=O)Nc3ccc4c(c3)OCCO4)nnc2-c2cnccn2)cc1,–,·,–,–,–
CCCCCNC(=O)C(C1CC1)n1c(=O)c(-c2cc3ccccc3[nH]2)nc2ccccc21 (stereo not drawn),–,·,–,–,–
CC(=O)OC[C@@H]1CN(Cc2ccccc2)C[C@H](n2cnc3c(N4CCN(c5ccccc5)CC4)ncnc32)O1,–,·,–,–,–
O=C(NCCc1ccccc1)c1cnc2sccn2c1=O,–,–,11,–,–
COc1ccccc1CC(=O)Nc1ccc(C(=O)N2CCCCC2)cc1,3.9,–,–,–,–
CC(C)(C)NC(=O)C(c1ccc(-c2ccccc2)cc1)n1c(=O)c(-c2ccccc2)nc2ccccc21 (stereo not drawn),–,·,–,–,–
C=CCN(CC#CC(=C)C)Cc1ccc(OC)cc1OC,–,·,–,–,–
COc1cccc(/C=C2\SC(=S)N(N3C(=O)CCCC3=O)C2=O)c1,–,5.7,–,–,–
O=C(Nc1nccs1)c1ccc(Br)s1,–,–,–,5.8,–
SMILES,DAX1 inh-1,DAX1 inh-2,hgDAF-12 ag,hcDAF12 agonist,ssDAF-12 act
CC(C)c1cc(C(C)C)c(S(=O)(=O)N2CCC(c3cn4ccccc4n3)CC2)c(C(C)C)c1,–,·,–,–,–
COc1ccc(Cl)cc1N1C(=O)C2CCCN2C1c1ccc(F)cc1 (stereo not drawn),–,4.5,–,–,–
O=C(NCCc1c[nH]c2ccccc12)OCc1cn(Cc2cccc(C(F)(F)F)c2)nn1,–,·,–,–,–
O=C(N[C@H](C(=O)N1CCC[C@H]1C(=O)NC1CCCC1)C1CCCCC1)c1ccc(Cl)cc1Cl,–,·,–,–,–
COc1ccc(OC)c(CN(CC(F)(F)F)S(=O)(=O)c2ccccc2Br)c1,–,·,–,–,–
CS(=O)(=O)c1ccccc1-c1nc(-c2ccc(C(F)(F)F)cc2)no1,–,–,–,–,–
COc1ccc(C)cc1NC(=O)C(NCC1CCCO1)c1ccccc1 (stereo not drawn),–,–,–,–,–
O=C(O)c1cc(S(=O)(=O)Nc2ccc3cn[nH]c3c2)ccc1O,–,–,–,–,1.0
CN(Cc1ccccc1)S(=O)(=O)c1cccc(C(=O)OCC2CCCCC2)c1,–,·,–,–,–
CC[C@H]1OC(=O)[C@H](C)[C@@H](O[C@H]2C[C@@](C)(OC)[C@@H](O)[C@H](C)O2)C(C)[C@@H](O[C@@H]2O[C@H](C)C[C@H](N(C)C)[C@H]2O)[C@](C)(O)C[C@@H](C)CN(C)[C@H](C)[C@@H](O)[C@]1(C)O (stereo partly drawn),–,·,–,–,–

# Assay outcomes as filed in PubChem.
